Consider three molecules from PubChem BioAssay AID2061313 (National Center for Advancing Translational Sciences (NCATS), 2025).

Records with an inconclusive call do not appear. Active and inactive are the calls of the source. Calls come from the whole dose curve; as a rule, active = well fitted curve in the direction sought with a large enough effect; inconclusive = small, poorly fitted or top-dose-only effect, or another doubt; inactive = no such curve, though single readings can be large or run the other way.

The experiment deals with Aldehyde dehydrogenase 1A1 (Homo sapiens) (UniProt P00352). Kind of experiment: qHTS for Inhibitors of the Aldehyde Dehydrogenase Family (ALDH1A1) Validation screens. The note with it: fluorescence; Potency: ALDH1A1 inhibition validation qHTS; series mostly up to 39.8 µM; activity change, negative = inhibition: at the top concentration. In general terms: In qHTS, concentration-response curves come from the screen itself.
On to `CC(C)(C)c1ccc(S(=O)(=O)/C=C/C#N)cc1`, for which the Potency is 89.1 nM (active).
`O=c1c(-c2ccc(O)cc2)coc2cc(O[C@@H]3O[C@H](CO)[C@H](O)[C@H](O)[C@H]3O)ccc12`: the “activity change, negative = inhibition” value is -7.82% (inactive).
Regarding `CC(C)N(CCC(=O)c1ccc2ccccc2c1)Cc1ccccc1`, the Potency was 70.8 nM (active).
